We go through 15 compounds from PubChem BioAssay (NCATS).

Records with an inconclusive call do not appear. Unmarked numbers belong to inactive results. Active and inactive are the calls of the source. The call rests on the fitted dose curve; in most records, active means well fitted curve in the direction sought with a large enough effect; inconclusive means small, poorly fitted or top-dose-only effect, or another doubt; inactive means no such curve, though single readings can be large; an effect the other way counts as inactive or inconclusive.

The target in test [1] is Aldehyde dehydrogenase, mitochondrial (Homo sapiens) (UniProt P05091). Briefly: qHTS for Inhibitors of the Aldehyde Dehydrogenase Family (ALDH2) Primary screen (AID 2061308). Further: nearly all actives have a fitted effect of over 55% in size. Further: potency means the concentration at half of the fitted maximal effect. A general note: qHTS replaces the single test concentration by a dilution series.
Test [2] concerns the target Retinaldehyde dehydrogenase 3 (Homo sapiens) (UniProt P47895). Briefly: qHTS for Inhibitors of the Aldehyde Dehydrogenase Family (ALDH1A3) Validation screen (AID 2061312). Further: on the % scale 0 is the no-effect control and ±100 the full control effect; nearly all actives have a fitted effect of over 45% in size.
Test [3] shares this target. Briefly: qHTS for Inhibitors of the Aldehyde Dehydrogenase Family (ALDH1A3) Primary screen (AID 2061315).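 Further: plate controls were DMSO vehicle for no effect and reference inhibitor for full effect.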
A short description of test [4]: BET inhibitor-based combinations targeting novel dependencies in MECOM-rearranged (r) AML: OCI-AML3 cell line (AID 2202232). Further: nearly all actives have a fitted effect of over 35% in size. Further: potency means the concentration at half of the fitted maximal effect. The note with it: Potency: OCI-AML3 viability. The method in brief:
(§1)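 Each compound was tested at eleven concentrations on cells seeded at 500/well. After two days' incubation, ATP-based luminescence reported viability; responses relative to DMSO and blank wells yielded AUC and cell-line-centred Z-AUC.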

The nature of test [5]: BET inhibitor-based combinations targeting novel dependencies in MECOM-rearranged (r) AML: MV-4-11 cell line (AID 2202233). Further: nearly all actives have a fitted effect of over 45% in size. Further: potency means the concentration at half of the fitted maximal effect. The method in brief: (§2)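 First, 500 cells per well were seeded; next, drugs were pinned as 11-point doses; then plates sat 48 hr in the incubator; finally CellTiter-Glo was added and luminescence read, with AUC and Z-AUC computed.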
The nature of test [6]: BET inhibitor-based combinations targeting novel dependencies in MECOM-rearranged (r) AML: HNT-34 cell line (AID 2202234). Further: nearly all actives have a fitted effect of over 35% in size. Further: potency means the concentration at half of the fitted maximal effect. An outline of the steps: as §2
Test [7] is described as follows: BET inhibitor-based combinations targeting novel dependencies in MECOM-rearranged (r) AML: AML-194 cell line (AID 2202237; further: potency means the concentration at half of the fitted maximal effect; nearly all actives have a fitted effect of over 40% in size). An outline of the steps:
as §1

A short description of test [8]: BET inhibitor-based combinations targeting novel dependencies in MECOM-rearranged (r) AML: SET-2 cell line (AID 2202231). Further: nearly all actives have a fitted effect of over 35% in size. Further: potency means the concentration at half of the fitted maximal effect.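 On viability: plate controls were DMSO treated cells for no effect and wells without cells for full effect.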 Conditions: SET-2 AML cells viability, CellTiter-Glo luminescence, 48 h; viability: active compounds read low, concentration not given here. An outline of the steps:
as §1

A short description of test [9]: BET inhibitor-based combinations targeting novel dependencies in MECOM-rearranged (r) AML: UCSD-AML1 cell line (AID 2202235). Further: nearly all actives have a fitted effect of over 40% in size. Further: potency means the concentration at half of the fitted maximal effect. The method in brief:
as §2

Test [10] can be described thus: BET inhibitor-based combinations targeting novel dependencies in MECOM-rearranged (r) AML: AML-191 cell line (AID 2202236; further: nearly all actives have a fitted effect of over 35% in size; further: potency means the concentration at half of the fitted maximal effect). An outline of the steps: as §1
Test [11] concerns the target Retinal dehydrogenase 2 (Homo sapiens) (UniProt O94788). In words: qHTS for Inhibitors of the Aldehyde Dehydrogenase Family (ALDH1A2) Confirmation screens (AID 2061314). Further: nearly all actives have a fitted effect of over 65% in size. Further: potency means the concentration at half of the fitted maximal effect.
Test [12] deals with Aldehyde dehydrogenase 1A1 (Homo sapiens) (UniProt P00352). Briefly: qHTS for Inhibitors of the Aldehyde Dehydrogenase Family (ALDH1A1) Confirmatory screens (AID 2061316). Further: potency means the concentration at half of the fitted maximal effect; nearly all actives have a fitted effect of over 65% in size.

For `Cc1c(NC(=O)OC[C@@H]2COCCN2)cn2ncnc(Nc3ccc4c(cnn4Cc4cccc(F)c4)c3)c12`, the Potency entry in test [1], in test [2] and in [3] was “inactive” throughout. In addition, the Potency was 10.5 µM (active) in [4], 18.6 µM (active) in test [5], 20.9 µM (active) in test [6] and 23.5 µM (active) in [7].

In the case of `Cc1[nH]c2ccccc2c1CCNCc1ccc(/C=C/C(=O)NO)cc1`, the Potency result in [1] and in [2] was “inactive” each time. The Potency in [8] is 0.0833 µM (active); in test [4], 0.0661 µM (active); in test [5], 0.0525 µM (active); in [6] it was 0.0934 µM (active); in [9] it was 0.0934 µM (active); in test [10], 0.0833 µM (active). In addition, the Potency in test [7] was 0.105 µM (active).

On to `COc1ccc(C2=Nn3c(nnc3-c3ccc(OC)cc3OC)SC2)cc1`, for which the Potency entry in [1], in [11] and in test [3] was “inactive” in each case.

For the compound `C[C@H]1O[C@@H](O[C@H]2[C@@H](O)C[C@H](O[C@H]3[C@@H](O)C[C@H](O[C@H]4CC[C@@]5(C)[C@H](CC[C@@H]6[C@@H]5C[C@@H](O)[C@]5(C)[C@@H](C7=CC(=O)OC7)CC[C@]65O)C4)O[C@@H]3C)O[C@@H]2C)C[C@H](O)[C@@H]1O`, the Potency entry in test [1], in test [2] and in test [3] was “inactive” in each case. For the same compound, the Potency was 0.118 µM (active) in test [4]; 0.105 µM (active) in test [5]; 0.105 µM (active) in test [6]; 0.132 µM (active) in test [9]; 0.132 µM (active) in test [10]; 0.118 µM (active) in [7].

Take `c1nc(NCC2CCCOC2)c2cc(-c3ccc4c(c3)OCO4)ccc2n1` (stereo not drawn): the Potency result in test [1] and in test [3] was “inactive” throughout. Also, the Potency in [11] is 11.3 µM (active).

As to `O=C(N[C@H]1CCC[C@H](CO)C1)C1CCN(c2nc3cc(Cl)c(-c4ccc(Cl)cc4)cc3o2)CC1`, the Potency entry in test [1], in [2], in test [3] and in test [9] was “inactive” throughout. In test [8], the Potency is 20.9 µM (active).

As to `O=C(/C=C\n1cnc(-c2cc(C(F)(F)F)cc(C(F)(F)F)c2)n1)N1CC(F)(F)C1`, the Potency result in [1], in test [2] and in [3] was “inactive” each time. Moreover, the Potency in test [8] is 1.66 µM (active); in [4] it was 2.63 µM (active); in test [5] it was 1.32 µM (active); in [6] it was 5.25 µM (active); in test [9] it was 0.934 µM (active); in test [7], 1.05 µM (active).

With `CS(=O)(=O)N1CCN(c2nc(-c3ccc(Br)cc3)cs2)CC1`, the Potency entry in [1], in [11] and in [3] was “inactive” throughout.

For `Cn1ncc(Cl)c1-c1cc(C(=O)NC(CN)Cc2ccc(F)c(F)c2)oc1Cl` (stereo not drawn), the Potency result in test [1], in test [2] and in test [3] was “inactive” throughout. Moreover, the Potency is 18.6 µM (active) in test [4]; 11.8 µM (active) in test [5]; 18.6 µM (active) in [6]; 13.2 µM (active) in test [9]; 20.9 µM (active) in [10]; 18.6 µM (active) in [7].

For `CNCc1ccc(C)c(NC(=O)c2ccc(Nc3nc(-c4ccccc4)c4ccccc4n3)cc2)c1`, the Potency result in [1], in test [2] and in test [3] was “inactive” in each case. For the same compound, the Potency in test [4] was 16.6 µM (active); in test [5], 13.2 µM (active); in [6], 20.9 µM (active); in test [10], 20.9 µM (active).

`OCCNC1CCCc2c1[nH]c1ccc(-c3ccccc3)cc21` (stereo not drawn): the Potency result in [1], in test [2] and in test [3] was “inactive” throughout. The Potency in test [8] is 11.8 µM (active); in test [4], 16.6 µM (active); in test [5], 11.8 µM (active); in [6] it was 14.8 µM (active); in test [10] it was 16.6 µM (active); in test [7], 13.2 µM (active).

For `N#Cc1c(-c2ccc(F)c(Br)c2)no[n+]1[O-]`, the Potency was 3.98 µM (active) in test [1], 2.52 µM (active) in test [11] and 20.1 µM (active) in [12]. Also, the Potency entry in test [3] is “inactive”.

For orientation: viability means a read-out of living cells in per cent, often relative to untreated cells. Turning to `CCCc1cc(C)[nH]c(=O)c1CNC(=O)c1cc(-c2ccc(N3CCN(C(C)C)CC3)nc2)cc2c1cnn2C(C)C`, the Potency entry in test [1], in test [2] and in test [3] was “inactive” in each case. Besides, the viability in test [8] is 110%. Further, the Potency is 18.6 µM (active) in test [4]; 16.6 µM (active) in [5]; 20.9 µM (active) in test [6]; 16.6 µM (active) in test [9]; 29.5 µM (active) in [10]; 14.8 µM (active) in [7].

As for `O=C(Nc1ncc(Cc2ccc(C(F)(F)F)cc2)s1)c1ccc(-c2ccc([N+](=O)[O-])cc2)o1`, the Potency result in [1] and in test [3] was “inactive” each time. Further, the Potency in test [11] is 22.5 µM (active).

Regarding `Cn1c(=O)c2c(ncn2CC2OCCO2)n(C)c1=O`, the Potency result in test [1], in test [2], in test [3], in [4], in [5] and in test [6] was “inactive” in each case. Besides, the Potency result in [9] and in [10] was “inactive” throughout.
